An excerpt weighted towards active compounds, which were near 12% of everything screened.
JMJD2A Tudor = qHTS Assay for Inhibitors of JMJD2A-Tudor Domain; AlphaScreen JMJD2A-Tudor / H3K4me3 peptide binding; Potency, µM (doses to about 114 µM), without a hit: at the highest dose activity change, negative = inhibition, actives largely listed as inhibitors; 390,000 compounds, 4.4% hits; Lysine-specific demethylase 4A (Homo sapiens), O75164; also: potency is read from the fitted curve at half-maximal effect; % is scaled to controls: 0 for no effect and ±100 for the full control effect; nearly all actives have a fitted effect of over 50% in size
PLK1 PBD block = qHTS for Inhibitors of PLK1-PDB (polo-like kinase 1 - polo-box domain): Primary Screen. Plk1 PBD binding of FITC phosphopeptide, fluorescence polarization. Potency, µM, for the others: max response, negative = inhibition, actives largely listed as inhibitors. 360,000 compounds, 2.8% hits. Serine/threonine-protein kinase PLK1 (Homo sapiens), P53350; also: potency is read from the fitted curve at half-maximal effect; series mostly up to about 57 µM; % is scaled to controls: 0 for no effect and ±100 for the full control effect; nearly all actives have a fitted effect of over 65% in size
BAZ2B block = qHTS Assay for Inhibitors of BAZ2B; Bromodomain adjacent to zinc finger domain protein 2B (Homo sapiens), Q9UIF8; AlphaScreen BAZ2B-H3K14Ac peptide displacement; Potency, µM (series often up to 114 µM), inactives show at the highest dose activity change, negative = inhibition, actives largely listed as inhibitors; 360,000 compounds, 4.4% hits; AID 504333, 2011; also: potency is read from the fitted curve at half-maximal effect; % is scaled to controls: 0 for no effect and ±100 for the full control effect; nearly all actives have a fitted effect of over 60% in size
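Protein-peptide AlphaScreen: BAZ2B 50 nM, b-H3K14Ac 50 nM, 1x PBS pH 7.4 + 0.01% Tween-20. Preincubation 30 min RT; cpd 30 min RT (top 110 uM); beads 20 min RT, light-protected.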
G9a inh = qHTS Assay for Inhibitors of Histone Lysine Methyltransferase G9a. AID 504332, 2011. 350,000 compounds, 8.8% hits. Histone-lysine N-methyltransferase EHMT2 (Homo sapiens), Q96KQ7. G9a H3K9 monomethylation, AlphaScreen, 2 h. Potency, µM (highest dose often 102 µM), without a hit: top-dose activity, negative = inhibition, hits mostly inhibitors; also: potency is read from the fitted curve at half-maximal effect; % is scaled to controls: 0 for no effect and ±100 for the full control effect; nearly all actives have a fitted effect of over 75% in size
Target sequence (Q96KQ7 913-1193 limits assumed): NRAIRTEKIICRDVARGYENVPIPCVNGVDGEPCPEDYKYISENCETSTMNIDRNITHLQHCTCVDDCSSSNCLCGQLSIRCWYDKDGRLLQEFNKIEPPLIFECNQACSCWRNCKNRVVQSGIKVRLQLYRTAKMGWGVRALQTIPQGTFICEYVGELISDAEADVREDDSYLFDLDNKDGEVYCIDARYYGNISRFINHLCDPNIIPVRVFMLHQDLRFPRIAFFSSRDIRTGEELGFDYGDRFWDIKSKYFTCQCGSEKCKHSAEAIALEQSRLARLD
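Quantitative HTS format: methyltransferase activity on a biotin-tagged H3K9 peptide is measured by AlphaScreen, using a rabbit anti-monomethyl-H3K9 antibody with streptavidin donor and anti-IgG acceptor beads. Final levels are 20 nM enzyme, 500 nM peptide, 20 uM SAM; 2 h RT.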
HP1b binding inh = HTS for Inhibitors of HP1-beta Chromodomain Interactions with Methylated Histone Tails. AlphaScreen HP1-beta / biotin-H3K9me3 peptide binding. 390,000 compounds, 0.56% hits. Potency, µM (highest dose often 114 µM), for inactives: at the highest dose activity change, negative = inhibition, hits mostly inhibitors. Chromobox protein homolog 1 (Homo sapiens), P83916; also: potency is read from the fitted curve at half-maximal effect; nearly all actives have a fitted effect of over 70% in size
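AlphaScreen: HP1-beta (50 nM) preformed 30 min with biotin-H3(1-18)K9me3 peptide (50 nM) in PBS pH 7.4, 0.01% Tween-20. Compound added for 30 min at RT, then streptavidin donor/nickel chelate acceptor beads (10 ug/mL) for 30 min.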
PI5P4K alpha inh = qHTS for Inhibitors of phosphatidylinositol 5-phosphate 4-kinase (PI5P4K). PI5P4Kalpha enzyme, ADP-Glo luminescence, 60 min; active compounds read low. max response, %. 330,000 compounds, 1.2% hits. AID 652105, 2013; active = max response of -50% or lower; inconclusive = between -30% and -50%; inactive = -30% or higher; also: value at the top dose of about 77 µM; % is scaled to controls: 0 for no effect and ±100 for the full control effect
Target sequence (P48426 whole entry, looked up): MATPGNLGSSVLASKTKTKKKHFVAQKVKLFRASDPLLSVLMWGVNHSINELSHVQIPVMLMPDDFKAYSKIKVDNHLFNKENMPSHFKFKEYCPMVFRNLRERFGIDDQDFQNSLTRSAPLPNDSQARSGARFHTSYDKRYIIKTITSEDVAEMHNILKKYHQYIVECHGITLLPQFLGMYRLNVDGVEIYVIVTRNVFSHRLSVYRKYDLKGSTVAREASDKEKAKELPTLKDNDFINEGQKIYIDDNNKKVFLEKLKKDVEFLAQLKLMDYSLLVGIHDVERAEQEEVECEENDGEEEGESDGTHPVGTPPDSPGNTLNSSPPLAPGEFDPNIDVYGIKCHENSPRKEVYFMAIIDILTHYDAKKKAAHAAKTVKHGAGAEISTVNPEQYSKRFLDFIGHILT
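Human PI5P4Kalpha with substrate in 0.038 M HEPES pH 7.4, 0.28 mM EGTA, 0.1% CHAPS, 5% DMSO; reaction started with 5 microM ATP (final), 60 min at room temperature. ADP formed read by ADP-Glo luminescence.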
The depositor's hits bear a star; u = inconclusive; x = no result shown; [ ] = dose if it differs, or a comment. Unless noted, calls follow the shape of the dose curve; as a rule, active = well fitted curve in the direction sought with a large enough effect; inconclusive = small, poorly fitted or top-dose-only effect, or another doubt; inactive = no such curve, though single readings can be large; an effect the other way counts as inactive or inconclusive.

SMILES	JMJD2A Tudor	PLK1 PBD block	BAZ2B block	G9a inh	HP1b binding inh	PI5P4K alpha inh
COc1cc(NC(C)C(=O)N2CC(C)OC(C)C2)cc(OC)c1 (stereo not drawn)	3.16µM*	4.7%	39.8µM*	u	15.8µM*	-7.2
COc1ccc(NC(=O)N(Cc2nnc3n2CCCCC3)c2ccc(OC)c(Cl)c2)cc1	2.9%	x	1.1%	-33.7%[59 µM]	23.2%[57 µM]	x
O=C(CSc1ncccc1C(=O)O)Nc1ccc2c(c1)OCCO2	-15.9%	-7.4%	-32.6%	u	19.1%	-52.2*
CN(C)CC1CCC/C(=C\c2ccc(OC(=O)/C=C/c3ccc(Cl)c(Cl)c3)cc2)C1=O (stereo not drawn)	-12.5%	-18.6%	x	x	0.2%	-1.8
S=C(Nc1ccccc1)N(Cc1ccccc1)Cc1ccncc1	-6.4%	-2.8%	-12.1%	-7.5%[59 µM]	39.5%	3.4
CC1(C)Cc2c(sc3ncn(N)c(=N)c23)CO1	-10.9%	-6.7%	-1.2%	13.5%[59 µM]	13.5%	-9.3
O=C(C1CC1)N1CCN(c2ccc([N+](=O)[O-])cc2-n2cccc2)CC1	u	-11.3%	44.7µM*	x	-36.0%	3.1
Cc1c(C(=O)N2CCCCCC2)c(S(=O)(=O)Nc2cccc(F)c2)c(C)n1C	-31.8%	-11.0%	-23.7%	7.5%	22.9%	1.8
Cc1ccc(NC(=O)CNCC2CCCCC2)cc1S(=O)(=O)N(C)C	22.4µM*	1.7%	u	u	-18.3%	-4.0
COc1ccc(-n2c(Cc3cccn3C)nnc2SCC(=O)N2CCC(C)CC2)cc1	-26.4%	-4.5%	-34.7%	u	18.3%	-1.2
C(=N\C(/N=C/c1ccco1)c1ccco1)/c1ccco1	u	-6.6%	u	5.2%[59 µM]	2.6%	u
Cc1ccc(NC(=O)c2cnn3c(C(F)F)cc(-c4ccccc4)nc23)c(C)c1	-16.2%	x	-1.4%	-1.1%[59 µM]	34.3%	x
CCN(C(=O)C(NS(=O)(=O)c1cccc2nsnc12)c1ccccc1)c1ccccc1 (stereo not drawn)	u	x	x	2.82µM*	5.3%	x
Cc1cc(C)cc(OCCSc2nc3ccc(NC(=O)COc4ccccc4)cc3s2)c1	-11.3%	x	-7.8%	7.6%[59 µM]	43.9%	x
O=C(NCCc1ccccc1)c1ccc2c(c1)N(Cc1ccc(Cl)cc1)C(=O)c1ccccc1S2(=O)=O	-11.1%	x	-14.8%	-5.9%[59 µM]	37.5%	x
Cc1cccc(OCc2n[nH]c(=S)n2C2CCCCC2)c1	u	-17.9%	-31.0%	1.78µM*	5.1%	x
CCOc1ccccc1N1CCN(S(=O)(=O)c2cccs2)CC1	-22.7%	-2.1%	-2.6%	14.6%[59 µM]	42.3%	x
O=C(COC(=O)CNS(=O)(=O)c1ccccc1)Nc1ncc(Cl)cc1Cl	-3.4%	-15.7%	-3.4%	-1.7%[59 µM]	18.6%	-3.9
CCCc1cc(=O)oc2cc(C)cc(OCC(=O)Nc3ccc(CN4CCOCC4)cc3)c12	-25.7%	1.0%	-15.5%	2.8%[0.0925 µM]	23.6%	19.6
CCOc1ccc(NC(=O)Cn2c(=O)nc(-c3ccccc3)c3ccccc32)cc1	5.3%	x	-3.0%	0.4%[12.7 µM]	24.8%	x
COc1ccc(C(CCN2CCN(c3ccccc3)CC2)c2c(O)cc(OC)cc2OC)cc1 (stereo not drawn)	15.8µM*	6.2%	28.2µM*	3.3%[12.7 µM]	-23.1%	-1.2
O=C(COC(=O)C1CC(=O)N(Cc2ccco2)C1)c1ccc(OC(=O)c2ccco2)cc1 (stereo not drawn)	35.5µM*	u	25.1µM*	8.91µM*	u	-63.3*
COC(=O)C1CCN(Cc2ccc(C)cc2)CC1	-15.5%	-3.1%	2.6%	1.6%[59 µM]	38.4%	2.3
COc1cccc(C(=O)N2CCN(Cc3ccccn3)CC2)c1	3.55µM*	-0.1%	20µM*	44.7µM*	-22.5%	0.5
Fc1cc(Br)ccc1Nc1c2c(nc3nc(-c4cccs4)nn13)CCCC2	-28.1%	x	2.5%	-4.3%[59 µM]	36.8%[57 µM]	x
SMILES	JMJD2A Tudor	PLK1 PBD block	BAZ2B block	G9a inh	HP1b binding inh	PI5P4K alpha inh
CCCC12CN3CC(CCC)(CN(C1)C3c1ccco1)C2=O (stereo not drawn)	-15.1%	-0.3%	-16.6%	x	-4.2%	-4.0
Cn1c(-c2ccc(N)cc2)nc2ccccc21	-13.7%	-7.6%	5.1%	1.2%	28.6%	-0.3
NS(=O)(=O)c1ccc(NC(=O)c2ccc(S(=O)(=O)N3CCCCCC3)cc2)cc1	-18.5%	3.1%	x	x	16.3%	5.6
CCOC(=O)c1ccccc1NC1c2ccccc2C(=O)N1C1CCN(C(=O)OCC)CC1 (stereo not drawn)	-18.8%	-4.8%	-25.5%	39.8µM*	18.0%	8.7
Nc1n[nH]c(-c2ccc(F)cc2)n1	u	-4.5%	u	44.7µM*	19.3%	-7.8
COc1cccc(CNC(=O)Cc2c(C)c3c(cc(C)c4c(C)coc43)oc2=O)c1	-15.4%	x	0.1%	-0.2%[59 µM]	16.3%	x
CCCc1cc(C(=O)Nc2c(C)nn(Cc3c(Cl)cccc3Cl)c2C)no1	-3.4%	x	5.3%	3.3%[59 µM]	33.6%	x
O=S(=O)(c1cccc(-c2csc(N/N=C/c3ccco3)n2)c1)N1CCOCC1	u	-3.6%	u	44.7µM*	-15.2%	-8.7
COC(=O)c1c(NC(=O)c2cc3nc(-c4ccc(Br)cc4)cc(C(F)(F)F)n3n2)sc2c1CCCC2	-12.3%	x	2.1%	10.8%[59 µM]	18.4%	x
CC(=O)NC(Nc1nc2c(s1)CCCC2)(C(F)(F)F)C(F)(F)F	-2.4%	u	-3.1%	50.1µM*	u	2.7
Cc1ccc(/C([O-])=C(/C(=S)NCc2ccco2)[n+]2ccccc2)cc1	x	x	-33.0%	2.51µM*	x	x
CS(=O)c1ccccc1O (stereo not drawn)	-14.0%	-5.1%	-15.1%	12.2%[59 µM]	17.3%	-1.8
Cc1cc(C)c(C(=O)CSc2n[nH]c(-c3ccncc3)n2)c(C)c1	-10.5%[57.1 µM]	-13.0%	-10.3%	x	35.4%	5.3
Cn1nccc1NC(=O)c1nccnc1C(=O)O	-2.9%	1.2%	u	39.8µM*	21.7%	-0.7
Cc1ccc(S(=O)(=O)Nc2cccc(-c3ccc4nncn4n3)c2)cc1	-11.7%	-10.1%	1.5%	-8.3%	2.9%	0.5
O=C1NC(=Nc2ccc(O)cc2)S/C1=C/c1ccco1	-28.2%	-10.8%	-12.8%	u	-15.1%	u
CC(C)c1ccc2c(c1)C(c1cccs1)=NNC(c1ccncc1)=N2	-33.0%	-9.1%	u	28.2µM*	13.3%	-0.3

Screening data deposited in PubChem by National Center for Advancing Translational Sciences (NCATS).
